Screening results (PubChem)
An excerpt weighted towards active compounds, which were near 4.7% of everything screened.
rCAG RNA binder: r(CAG) repeat RNA binding; AID 651821; 370,000 compounds, 1.3% hits; inhibition, % at 3 µM; TO-PRO-1 dye displacement fluorescence;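 active means inhibition above the plate cutoff, the mean of all test compounds on that plate plus 3 SD, cut at about 35% in these data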;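 further: higher means more dye released from RNA so lower well fluorescence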
ADAM10 inh: inhibits human ADAM10; 370,000 compounds, 0.62% hits; inhibition, % at 7 µM; AID 720582; recombinant ADAM10, EDANS/DABCYL FRET peptide cleavage, 3 h; O14672;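 active means inhibition above a per-campaign cutoff equal to the mean of compounds falling between control-based bounds plus 3 SD, cut at about 20% in these data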
proKLK7 act: proKLK7 (human) activation, primary screen. purified proKLK7, EDANS-DABCYL substrate fluorescence; 100% is mature enzyme control, 0% vehicle. 370,000 compounds, 0.9% hits. activation, % at 7 µM. P49862;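 active means activation above the mean of all tested compounds plus 3 SD, computed per campaign excluding outliers beyond control limits, cut at about 13% in these data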
MPTP inh: blocks calcium-induced mitochondrial swelling; isolated mouse mitochondria, Ca2+ swelling absorbance, 30 min; inhibition, % at 10 µM; 360,000 compounds, 1.4% hits;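 active means inhibition of 50% or more, scaled per plate between neutral and stimulator controls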
ADAM17 inh: inhibitors of human ADAM17. 370,000 compounds, 0.83% hits. recombinant ADAM17, EDANS/DABCYL FRET peptide cleavage. inhibition, % at 6.95 µM. P78536;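 active means inhibition above the mean of compounds lying between control limits plus 3 SD, set per campaign, cut at about 8.5% in these data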
Target sequence (P78536 215-824 limits assumed): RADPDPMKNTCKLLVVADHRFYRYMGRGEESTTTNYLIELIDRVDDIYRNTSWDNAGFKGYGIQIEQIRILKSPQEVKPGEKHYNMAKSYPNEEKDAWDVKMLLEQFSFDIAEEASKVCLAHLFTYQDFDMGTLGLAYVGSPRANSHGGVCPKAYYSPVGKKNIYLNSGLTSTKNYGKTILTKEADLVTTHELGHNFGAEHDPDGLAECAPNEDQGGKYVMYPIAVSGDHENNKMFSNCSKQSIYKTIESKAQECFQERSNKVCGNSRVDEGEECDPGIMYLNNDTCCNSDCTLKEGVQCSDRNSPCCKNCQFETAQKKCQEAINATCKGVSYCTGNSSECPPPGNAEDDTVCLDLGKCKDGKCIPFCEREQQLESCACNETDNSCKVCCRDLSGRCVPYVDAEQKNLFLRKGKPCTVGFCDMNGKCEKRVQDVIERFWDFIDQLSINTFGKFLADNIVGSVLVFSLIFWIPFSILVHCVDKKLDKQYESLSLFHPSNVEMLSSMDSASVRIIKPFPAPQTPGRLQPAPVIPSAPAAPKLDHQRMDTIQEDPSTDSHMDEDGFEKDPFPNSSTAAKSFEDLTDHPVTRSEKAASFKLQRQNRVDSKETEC
Pemphigus Ab inh: human desmoglein-3 autoantibody binding inhibition | binding (percent of control), % at 10 µM | P32926 | 310,000 compounds, 0.48% hits | DSG3-coupled beads, scFv-anti-DSG3-GFP binding, flow cytometry; hits give low values | AID 588358;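 active means binding more than 3 SD below its plate's average and above zero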;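 further: hits lower antibody fragment binding to DSG3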
MPTP counter: mitochondrial membrane potential, counter-screen; shares compounds with MPTP inh; isolated mitochondria, Rhodamine 123 fluorescence; inhibition, % at 10 µM; 5,000 compounds, 78% hits; in the data active means inhibition above about 22%
MPTP abs DR: MPTP inhibition, dose response swelling confirmation. shares compounds with MPTP inh. isolated mitochondria swelling, absorbance. IC50, µM. 780 compounds, 58% hits. AID 651561; in the data active means IC50 below about 20 µM
MPTP cs DR: active in counter-screen for permeability transition pore inhibitors; AID 651564; IC50, µM; shares compounds with MPTP inh; isolated mitochondria counterscreen, fluorescence read-out; 780 compounds, 49% hits; in the data active means IC50 below about 80 µM
Each line names hits and unclear results; the compound was inactive in the other large screens (follow-up assays come after a bar, where shown).

Fc1ccc(-[n+]2nc(Nc3ccccc3)sc2-c2c3ccccc3cc3ccccc23)cc1	MPTP inh 92 | MPTP counter 111
N#C/C(=C\c1ccc(Sc2ccccc2)o1)c1nc2ccccc2[nH]1	MPTP inh 94 | MPTP counter 68
O=C(NCCSCc1ccco1)Nc1cccc(Cl)c1	MPTP inh 79 | MPTP counter 79
O=C(C(=O)N1CCN(S(=O)(=O)c2ccc(C(F)(F)F)cc2)CC1)c1cccc(C(F)(F)F)c1	none (no result: MPTP inh, Pemphigus Ab inh)
COc1cc(NS(=O)(=O)c2ccc(C)cc2C)cc(OC)c1OC	MPTP inh 84 (no result: Pemphigus Ab inh) | MPTP counter 72
Nc1nc(NC(=O)c2ccc(Cl)cc2)nn1-c1ccccc1	MPTP inh 81 | MPTP counter 35
COCCOC(=O)c1c(C)oc2ccc(NS(=O)(=O)c3cccs3)cc12	none
O=C(c1ccc(NC(=S)Nc2ccc(Cl)c(Cl)c2)cc1)N1CCCC1	MPTP inh 103.0 | MPTP counter 92.0
COC(=O)C1=C(C(=O)OC)C2CCCC1C1N=NN(c3ccccc3)C21 (centres undefined)	none (no result: MPTP inh, Pemphigus Ab inh)
O=C(NCCc1ccccc1)Nc1cccc(Cl)c1	MPTP inh 97 (no result: Pemphigus Ab inh) | MPTP counter 88
CCSc1nsc(NC(=O)Nc2ccc(F)cc2F)n1	MPTP inh 72 (no result: rCAG RNA binder, ADAM10 inh, proKLK7 act, ADAM17 inh) | MPTP counter 91
CCCCCCc1cc2cc(-c3nnc(-c4ccccc4O)o3)c(=O)oc2cc1O	MPTP inh 103.9 | MPTP counter inactive
Cc1ccccc1N1CCN(C(=O)CN2C(=O)CC(C)(C)S(=O)(=O)c3ccccc32)CC1	none (no result: MPTP inh, Pemphigus Ab inh)
Cc1ccc(NC(=O)Cc2nn(C)c(=O)c3ccccc23)cc1F	MPTP inh 59 (no result: Pemphigus Ab inh) | MPTP counter 80
CN(C)CCC(=O)c1ccc(Cl)cc1	MPTP inh 98.9 | MPTP counter inactive | MPTP abs DR 10.5 | MPTP cs DR inactive
O=[N+]([O-])c1ccccc1/C=C/C=Nn1c(-c2ccc(F)cc2)n[nH]c1=S	none (no result: MPTP inh, Pemphigus Ab inh)
CC(C)(C)C(=O)NC(=S)NNC(=O)C(c1ccccc1)c1ccccc1	MPTP inh 92.2 (no result: rCAG RNA binder, ADAM10 inh, proKLK7 act, ADAM17 inh) | MPTP counter inactive
O=C(COC(=O)c1cc(S(=O)(=O)Nc2ccccc2Cl)ccc1O)Nc1ccc(F)c(F)c1F	MPTP inh 68 | MPTP counter 85
CCN(CC)CCn1c(=N)n(CCOc2ccccc2)c2ccccc21	MPTP inh 77.5 | MPTP counter inactive | MPTP abs DR inactive | MPTP cs DR 33
CCCCCCCCN1C(=O)N2Cc3cc(F)ccc3C2CS1(=O)=O (centres undefined)	none (no result: MPTP inh, Pemphigus Ab inh)
COc1ccccc1CCC(=O)Nc1cccc(S(=O)(=O)N2CCOCC2)c1	none
Cc1c(Cl)cccc1NC(=S)N1CCCN(Cc2ccccc2F)C1	MPTP inh 69 | MPTP counter 74
CN(C)CCOc1nc(-c2ccccc2)nc2c1oc1ccccc12	MPTP inh 75 | MPTP counter inactive
O=C(C=Cc1ccc(OCc2ccccc2)cc1)c1c(F)cccc1F	none (no result: MPTP inh, Pemphigus Ab inh)
C[N+]1(C)[C@H]2CC[C@H]1CC(OC(=O)C(O)c1ccccc1)C2 (some centres undefined)	none (no result: MPTP inh, Pemphigus Ab inh)
CC(C)(C)CC(C)(C)SSc1n[nH]c(=S)s1	MPTP inh 51 | MPTP counter 37
O=C(Nc1cccc(C(F)(F)F)c1)C(SCCO)c1ccccc1 (centres undefined)	none
CCOC(=O)N1CCC(N(C(=O)Nc2ccc(Cl)c(Cl)c2)C(C)CC)CC1 (centres undefined)	MPTP inh 80 | MPTP counter 95
CCOc1cc(CNCCO)cc(Br)c1OCc1cccs1	MPTP inh 93.0 (no result: rCAG RNA binder, ADAM10 inh, proKLK7 act, ADAM17 inh) | MPTP counter inactive | MPTP abs DR 4.06 | MPTP cs DR 22.7
CC1CCCN(S(=O)(=O)c2ccc(C(=O)Nc3ccccc3-c3nc4ccccc4[nH]3)cc2)C1 (centres undefined)	MPTP inh 90 | MPTP counter inactive | MPTP abs DR 7.2 | MPTP cs DR 4.2
O=[N+]([O-])c1ccc(NC(=S)NCCc2ccc(F)cc2)cc1	MPTP inh 100 | MPTP counter 81
Cc1nc2cc(NS(=O)(=O)c3cccc(F)c3)ccc2s1	none
COc1cc(C)ccc1OCc1cc(C(=O)NC2CCOCC2)no1	none
Nc1cc(=O)nc(SCC(=O)N(C2CCCCC2)C2CCCCC2)n1-c1ccccc1	MPTP inh 64 | MPTP counter inactive | MPTP abs DR inactive | MPTP cs DR inactive
Cc1cc(N2CCN(C(=O)OC(C)(C)C)C[C@@H]2C)ccc1N1CCN(Cc2ccccc2)[C@@H](C)C1	none (no result: MPTP inh, Pemphigus Ab inh)
Cc1ccccc1NC(=S)NC(NC(=O)c1ccco1)C(Cl)(Cl)Cl (centres undefined)	none
OCCNCc1cccc(OCc2ccc(Cl)cc2)c1	MPTP inh 64.5 | MPTP counter inactive | MPTP abs DR 5.63 | MPTP cs DR inactive
O=C(Nc1ccc(Br)cc1)c1cc([N+](=O)[O-])cc([N+](=O)[O-])c1	MPTP inh 102 | MPTP counter 86
CN1CCN(c2ncnc3c2c(-c2ccccc2)cn3-c2ccc(F)cc2)CC1	MPTP inh 79.5 | MPTP counter inactive | MPTP abs DR 19.9 | MPTP cs DR inactive
O=S(=O)(NC1CC(NS(=O)(=O)OCC(Cl)(Cl)Cl)C2CCCCC12)OCC(Cl)(Cl)Cl (centres undefined)	MPTP inh 69.8 (no result: rCAG RNA binder, ADAM10 inh, proKLK7 act, ADAM17 inh) | MPTP counter 101.9
CCN(C)C1CN(Cc2cn(Cc3ccc(Cl)cc3)nn2)S(=O)(=O)C1 (centres undefined)	none (no result: Pemphigus Ab inh)
O=C1C(Cl)=C(Nc2ccccc2O)C(=O)N1CCc1ccccc1	ADAM10 inh 32.8, MPTP inh 61.1, ADAM17 inh 15.8 | MPTP counter 59.9
CC(=O)c1c(C)[nH]c(C(=O)Nc2nc(-c3ccccc3)c(C)s2)c1C	MPTP inh 79 | MPTP counter 55
Fc1ccc([C@@H]2CCNC[C@H]2COc2ccc3c(c2)OCO3)cc1	MPTP inh 98 | MPTP counter inactive
CC(COc1ccc(C#N)cc1)CN1CCC(C(O)(c2ccccc2)c2ccccc2)CC1 (centres undefined)	none (no result: MPTP inh, Pemphigus Ab inh)
CCOc1cccc(C2C(C(=O)c3ccc(C)o3)=C(O)C(=O)N2c2nnc(C)s2)c1 (centres undefined)	none
Cc1ccc(F)cc1NC(=O)N1CCN(c2ccnc3cc(Cl)ccc23)CC1	none
CCOC(=O)c1c(C)[nH]c(C)c1S(=O)(=O)NCc1ccccc1OCC	none
COc1ccc(NC(=O)N(C)[C@H]2C[C@H]3c4[nH]c5c(-c6ccccc6)cccc5c4CCN3C(=O)[C@H]2[C@H](C)O)cc1	none (no result: MPTP inh, Pemphigus Ab inh)
